The list is not random: actives were taken first. Their share in the collection is about 0.55%.
EPAC1 antagonist: qHTS for Antagonist of cAMP-regulated guanine nucleotide exchange factor 3 (EPAC1): primary screen. EPAC1 GEF assay, Rap1b-BODIPY-GDP exchange fluorescence. Potency, µM (doses to about 115 µM), for the others: at the top dose activity change, negative = inhibition, actives largely listed as inhibitors. 360,000 compounds, 0.14% hits. AID 720709, 2013;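 also: plate controls were vehicle for no effect and positive control for full effect; nearly all actives have a fitted effect of over 50% in size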
EPAC2 antagonist: qHTS for Antagonist of cAMP-regulated guanine nucleotide exchange factor 2 (EPAC2): primary screen. EPAC2 GEF exchange of Rap1B-BODIPY-GDP, fluorescence. Potency, µM (series often up to 114 µM), for inactives: at the highest dose activity, negative = inhibition, hits mostly inhibitors. 360,000 compounds, 0.18% hits. AID 720708, 2013; also: % is scaled to controls: 0 for no effect and ±100 for the full control effect; nearly all actives have a fitted effect of over 45% in size
EPAC2 agonist: qHTS for Agonist of cAMP-regulated guanine nucleotide exchange factor 4 (EPAC2): primary screen; Rap guanine nucleotide exchange factor 4 (Homo sapiens), Q8WZA2; EPAC2 activation, biochemical qHTS; response scale: 100% = 6.5 mM cAMP response; Potency, µM (titrated, usually from 154 µM), inactives show at the top dose activation, hits mostly activators; 360,000 compounds, 0.079% hits; AID 720711, 2013; also: nearly all actives have a fitted effect of over 50% in size
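Each well held 100 nM EPAC2, 250 nM RAP1B-BODIPY-GDP and 50 uM GDP. Fluorescence, read at 5-min intervals to 30 min, was referenced to a 6.5 mM cAMP positive control.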
GLP1R cytotox: qHTS of GLP-1 Receptor Inverse Agonists: Cytotox Screen; 410,000 compounds, 0.13% hits; HEK293 cAMP-luciferase reporter cells, luminescence, 24 h; AID 624418, 2012; Potency, µM (titrated, usually from 38.3 µM), inactives show at the top dose activity change, negative = inhibition, usual class: inhibitors;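 also: loss of luciferase light is scored as toxicity; % is scaled to controls: 0 for no effect and ±100 for the full control effect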
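A 23 nL compound transfer followed 12 hours of cell culture at 37 deg C; exposure then lasted 24 hr. Luciferase assay detection reagent was dispensed and plates read for luminescence after a 12 min room-temperature wait.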
EPAC1 ag: qHTS for Agonist of cAMP-regulated guanine nucleotide exchange factor 3 (EPAC1): primary screen; Rap guanine nucleotide exchange factor 3 (Homo sapiens), O95398; EPAC1 agonist qHTS, biochemical assay; response scale: 100% = response to 6.5 mM cAMP; Potency, µM (titrated, usually from 154 µM), for inactives: at the highest dose activation, most hits filed as activators; 360,000 compounds, 0.073% hits; also: nearly all actives have a fitted effect of over 60% in size
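Nucleotide exchange by EPAC1 (100 nM) on Rap1B–BODIPY-GDP (250 nM) in the presence of 50 uM GDP is tracked fluorescently at 480/540 nm over 30 min. Signals are normalized to a 6.5 mM cAMP control.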
USP1 inh: Inhibitors of USP1/UAF1: Primary Screen; AID 743255, 2014; Potency, µM (titrated, usually from 57.1 µM), for inactives: top-dose activity change, negative = inhibition, actives largely listed as inhibitors; Ubiquitin carboxyl-terminal hydrolase 1 (Homo sapiens), O94782; 390,000 compounds, 0.23% hits; recombinant USP1/UAF1, Ub-Rhodamine cleavage fluorescence; also: % is scaled to controls: 0 for no effect and ±100 for the full control effect; nearly all actives have a fitted effect of over 60% in size
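High-throughput fluorogenic screen: 1nM USP1/UAF1 complex, Ub-Rho substrate 150nM final, 50mM HEPES pH 7.8 with 0.5mM EDTA, 0.1 mg/ml BSA, 1mM TCEP and 0.01% Tween-20.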
An asterisk follows results filed as active; ? = inconclusive; / = not tested or not shown. Calls follow the shape of the dose curve; as a rule, active = well fitted curve in the direction sought with a large enough effect; inconclusive = small, poorly fitted or top-dose-only effect, or another doubt; inactive = no such curve, though single readings can be large; an effect the other way counts as inactive or inconclusive. Potency is read from the fitted curve at half-maximal effect.

SMILES	EPAC1 antagonist	EPAC2 antagonist	EPAC2 agonist	GLP1R cytotox	EPAC1 ag	USP1 inh
Cc1ccc(S(=O)(=O)N2[C@@H](c3ccc(Br)cc3)C(C(=O)O)=CC[C@H]2c2ccc(C(C)C)cc2)cc1	56.2µM*	?	4.6%	-21.1%	3.2%	-9.3%
CCOc1ccc(/C=C/C(=O)c2c(O)c3ccccc3oc2=O)cc1	42.5%	0.7%	11.5%	5.0%	100µM*	-16.9%
O=C(NC(=S)N1CCN(c2ccc(Cl)cc2[N+](=O)[O-])CC1)c1cccs1	15.4%	-0.9%	3.3%	5.62µM*	-2.8%	-11.1%
CCC(=O)NC(c1cccs1)c1cc(Cl)c2ccccc2c1O (centres undefined)	-24.1%	79.4µM*	22.0%	/	3.7%	/
COc1ccc(-c2csc3nc(C)nc(N4CCCCC4)c23)cc1OC	-4.5%	28.2µM*	8.5%	-6.6%	-1.0%	-14.2%
CN(CC(=O)Nc1ccc(F)cc1)C(=O)CSc1ccc2c(c1)OCCO2	11.2%	-2.4%	2.8%	-2.2%	14.0%	-24.6%
CCN1CCN(Cc2c(O)ccc3oc(C)c(C(=O)Nc4cccc(Cl)c4C)c23)CC1	/	/	/	9.4%	/	-17.0%
CN1CCc2c(sc3c2C(=O)NC(c2ccccn2)N3)C1 (centres undefined)	12.0%	18.0%	22.7%	99.4%	7.1%	31.6µM*
O=C(O)CN1C(=O)/C(=C\c2cccc(OCc3ccccc3F)c2)SC1=S	?	89.1µM*	-0.1%	-13.2%	5.8%	-18.0%
Cc1ccc(Cn2cc(CCC(=O)NCC(C)c3ccccc3)c3ccccc32)cc1 (centres undefined)	/	/	/	4.5%	/	-7.0%
Nc1c(C(=O)NC2CC2)sc2nc3c(c(-c4ccco4)c12)CC/C3=C/c1ccco1	?	27.1%	11.2%	19.8%	-5.2%	28.2µM*
CCOc1ccc(CN2C(=O)c3ccccc3Sc3ccc(C(=O)NCc4ccco4)cc32)cc1	/	/	/	-0.7%	/	?
CN(C)c1ccc(C=c2c3ccccc3n3c2cc(-c2ccc(Cl)cc2)[n+]3C)cc1	0.1%	-7.1%	6.7%	?	-30.2%	-20.5%
COc1cc2c(c(OC)c1O)C(=O)CO2	-16.3%	10.3%	2.7%	17.2%	-1.3%	-17.2%
CCOC(=O)C1CCCN(C(=O)C2CCN(c3nnc(C)c4c(C)n(-c5ccccc5)nc34)CC2)C1 (centres undefined)	/	/	/	-4.9%	/	-3.7%
COc1ccc(S(=O)(=O)N(CC(=O)Nc2ccc(OC)cc2OC)c2ccc(Cl)cc2)cc1	/	/	/	-3.6%	/	-28.0%
COc1cccc(CSc2nc3cc(OC)c(OC)cc3c3nc(CCn4nc(C)cc4C)nn23)c1	/	/	/	21.0%	/	-21.6%
O=C(COc1cccc(Oc2ccccc2)c1)Nc1ccc(SC(F)F)cc1	0.0%	-4.7%	19.3%	-45.4%	15.3%	5.6%
CCC1CN(C(=O)N2CCC(C(=O)N(C)Cc3ccccc3)CC2)c2ccccc2O1 (centres undefined)	/	/	/	-10.4%	/	-23.5%
COc1ccc(OC)c(NC(=O)c2cnc(N3CCCCC3)c3ccccc23)c1	/	/	/	-2.6%	/	-18.3%
CC(=O)N1CCc2nc3sc(C(=O)c4ccc(F)cc4)c(N)c3c(C(F)(F)F)c2C1	/	/	/	3.1%	/	-10.1%
CN(C)c1ccc(C=c2c3ccccc3n3c2cc(-c2ccccc2)[n+]3C)cc1	-15.4%	-1.3%	11.3%	?	15.6%	17.8µM*
COc1ccc(OC)c2nc3c(C(=O)NCCN(C)C)cccc3nc12	-3.4%	-4.1%	0.2%	7.08µM*	6.5%	-13.1%
CN(C)c1nc(OCCNC(=O)Nc2ccccc2)nc(N(C)C)n1	8.9%	0.0%	10µM*	-5.4%	-6.4%	-22.0%
N#C/C(=C/c1ccc(N2CCOCC2)o1)C(=O)Nc1ccccc1	8.0%	65.0%	100µM*	8.0%	100µM*	25.1µM*
SMILES	EPAC1 antagonist	EPAC2 antagonist	EPAC2 agonist	GLP1R cytotox	EPAC1 ag	USP1 inh
Cc1ccc(Cl)cc1NC(=O)N1CCC2(CC1)Oc1ccccc1C(=O)N2Cc1ccccc1F	/	/	/	3.0%	/	?
COC(=O)CCC(=O)OC1(C)C(=O)C2=CN(CCCOC(C)C)C(c3ccc(OC)cc3)=CC2=C(Br)C1=O (centres undefined)	9.3%	9.8%	-6.2%	-6.8%	-9.2%	28.2µM*
Cc1ccc(C(=O)c2oc3ccccc3c2NC(=O)COc2ccccc2Cl)cc1	/	/	/	0.5%	/	-26.4%
Cc1ccc(NC(=O)c2ccc3c(O)c(S(=O)(=O)c4ccccc4)c(=O)[nH]c3c2)cc1Cl	/	/	/	14.4%	/	-19.2%
CCc1ccc([C@@H]2CC=C(C(=O)O)[C@H](c3ccc(C(C)(C)C)cc3)N2S(=O)(=O)c2ccc(C)cc2)cc1	44.7µM*	56.2µM*	-14.9%	-11.1%	-32.8%	?
CCCN(CC1CC1)C(=S)NC(=O)c1cc(Br)ccc1Cl	-17.0%	-18.7%	1.5%	3.16µM*	2.6%	2.5%
CCCN1CCN(CCCNC(=O)c2cnn(-c3ccc(F)cc3)c2-n2cccc2)CC1	/	/	/	-12.7%	/	-3.1%
CCCN1C(=O)c2ccccc2NC1c1ccc(Cl)cc1 (centres undefined)	-26.3%	-25.7%	8.5%	1.4%	2.6%	-15.2%
Cc1cc(SCC(=O)c2ccc(O)c(O)c2)nc2ccccc12	28.2µM*	-29.6%	19.2%	-3.3%	12.5%	-10.2%
COc1ccc(OC)c(-n2c3c(cc(-c4nc(-c5ccc(Cl)cc5)cs4)c2=O)C(=O)CC(C)(C)C3)c1	/	/	/	-3.6%	/	-16.2%
O=C(Nc1ccccc1Cc1ccccc1)c1ccccc1NS(=O)(=O)c1ccc(Cl)s1	-31.3%	31.6µM*	12.5%	?	11.3%	-15.9%
Cc1ccc(C)c(S(=O)(=O)Nc2ccc(C(=O)NCC(c3ccco3)N3CCCCC3)cc2)c1 (centres undefined)	7.7%	-0.7%	11.4%	?	-8.9%	-10.9%
